Compounds without any hit were thinned out: in the full panel of roughly 83,000, 20% have a hit.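 How to read the values: 0–100, growth inhibition (40 = 60% inhibited); 0, no net growth; -100 to 0, cell death (-40 = 40% of starting cells died; -100 = all dead).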 A number with no mark means an inactive call. Calls of active or inactive are those of the source. The calls were made as follows: active = growth percent below 10; inactive = the rest.

Drawing on PubChem BioAssay (NCI), this text covers growth for 14 molecules.

Test systems include DU-145 prostate; K-562 leukemia; MALME-3M melanoma; MDA-MB-231 breast; RXF 393 renal; SF-268 CNS; SF-295 CNS; SF-539 CNS; UACC-257 melanoma; M14 melanoma.
Test in all cases: NCI-60 one-dose screen, 48 h (100 = growth as untreated, 0 = no growth, -100 = all killed)
Holding throughout (conditions): 10 µM unless noted

As to `CCC(C)CC(N)O` (stereo unspecified), the growth with DU-145 prostate was 114%; in the assay with K-562 leukemia, 108%; in the assay on MALME-3M melanoma, 130%; in the assay on MDA-MB-231 breast it was 116%; in the assay on RXF 393 renal it was 91.8%; in the assay on SF-268 CNS, 108%. Further, the growth is 99.4% in the assay with SF-295 CNS, 107% with SF-539 CNS, 102% in the assay with UACC-257 melanoma and 103% with M14 melanoma.

As for `O=c1c2c(c3ccccc3n1-c1ccccc1)NC(=S)NC2c1ccc(Cl)cc1` (stereo unspecified), the growth is 47.2% in the assay with DU-145 prostate; 43.1% in the assay with K-562 leukemia; 39.2% with MALME-3M melanoma; 50.5% in the assay with MDA-MB-231 breast; 46.3% in the assay with RXF 393 renal; 43.5% with SF-268 CNS. Further, the growth was 25.9% with SF-295 CNS, 21.2% in the assay with SF-539 CNS, 44.1% with UACC-257 melanoma and 29.1% with M14 melanoma.

Regarding `Cc1c(Cc2ccccc2)c(=O)oc2c(C)c(OCC(=O)n3nc(C#N)cc3N)ccc12`, the growth with DU-145 prostate was 104%; with K-562 leukemia it was 102%; in the assay with MALME-3M melanoma, 99.5%; in the assay with MDA-MB-231 breast, 103%; in the assay on RXF 393 renal, 119%; with SF-268 CNS, 97.1%. Besides, the growth in the assay on SF-295 CNS was 94.7%; with SF-539 CNS, 99.3%; in the assay with UACC-257 melanoma it was 105%; with M14 melanoma it was 96.3%.

As for `C[C@]12C=CC(=O)C=C1[C@@H](F)C[C@@H]1[C@@H]2[C@@H](O)C[C@@]2(C)[C@H]1CC[C@]2(O)C(=O)CO`, the growth in the assay on DU-145 prostate was 95.1%; in the assay on K-562 leukemia, 125%; in the assay on MALME-3M melanoma it was 81.8%; in the assay on MDA-MB-231 breast it was 80.6%; with RXF 393 renal, 126%; with SF-268 CNS it was 96.9%. The growth in the assay on SF-295 CNS is 123%; in the assay with SF-539 CNS, 96.1%; in the assay with UACC-257 melanoma, 96.1%; with M14 melanoma, 92.5%.

With `CCOC(=O)/C(C#N)=C(/CC)OCC`, the growth in the assay on DU-145 prostate is 106%; with K-562 leukemia, 89%; in the assay on MALME-3M melanoma, 92.6%; in the assay with MDA-MB-231 breast it was 107%; in the assay with RXF 393 renal, 114%; in the assay on SF-268 CNS it was 93.1%. The growth with SF-295 CNS was 101%; with SF-539 CNS it was 113%; in the assay on UACC-257 melanoma, 99.9%; in the assay with M14 melanoma it was 95.5%.

For `N=C(N)c1ccc(-c2ccc(-c3cc(Cl)cc(Cl)c3)s2)cc1`, the growth is -89.8% (active) in the assay with DU-145 prostate; -55.1% (active) in the assay with K-562 leukemia; -74.4% (active) in the assay with MALME-3M melanoma; -78.4% (active) in the assay with MDA-MB-231 breast; -90.2% (active) with RXF 393 renal; -66.1% (active) in the assay on SF-268 CNS. The growth with SF-295 CNS is -87.3% (active); with SF-539 CNS it was -92.7% (active); with UACC-257 melanoma, -44% (active); in the assay with M14 melanoma, -85.3% (active).

Regarding `O=C(N/N=C/c1cc(Cl)ccc1O)C(=O)N/N=C/c1cc(Cl)ccc1O`, the growth in the assay on DU-145 prostate was 71.1%; in the assay with K-562 leukemia, 51.9%; in the assay with MALME-3M melanoma, 80.1%; with MDA-MB-231 breast it was 76.5%; in the assay on RXF 393 renal it was 80.3%; in the assay with SF-268 CNS, 56.5%. The growth is 52.2% in the assay on SF-295 CNS, 57.3% in the assay on SF-539 CNS, 69.6% in the assay with UACC-257 melanoma and 78.6% with M14 melanoma.

Turning to `COc1cc([C@@H]2c3cc4c(cc3[C@H](O)[C@H]3COC[C@@H]23)OCO4)cc(OC)c1OC`, the growth in the assay with DU-145 prostate is 96.7%; in the assay on K-562 leukemia, 39.1%; in the assay with MALME-3M melanoma, 43.3%; with MDA-MB-231 breast, 73.8%; in the assay on RXF 393 renal it was 83.1%; with SF-268 CNS it was 80.9%. Moreover, the growth with SF-295 CNS is 56.3%; in the assay with SF-539 CNS, 75%; in the assay with UACC-257 melanoma, 75.8%; with M14 melanoma, 42.4%.

In the case of `CCCCCCCCCCCCOC(=N)N(C)C`, the growth in the assay on DU-145 prostate is 112%; in the assay with K-562 leukemia it was 96.3%; in the assay on MALME-3M melanoma, 88.9%; with MDA-MB-231 breast, 104%; with RXF 393 renal, 112%; with SF-268 CNS, 101%. For the same molecule, the growth was 98.4% in the assay with SF-295 CNS, 99.4% with SF-539 CNS, 92.2% in the assay with UACC-257 melanoma and 106% in the assay on M14 melanoma.

Turning to `O=C1CCNC1`, the growth in the assay with DU-145 prostate was 103%; in the assay with K-562 leukemia, 108%; in the assay with MALME-3M melanoma it was 108%; with MDA-MB-231 breast, 101%; in the assay on RXF 393 renal, 105%; in the assay with SF-268 CNS, 111%. The growth was 108% with SF-295 CNS, 102% in the assay on SF-539 CNS, 95.8% in the assay with UACC-257 melanoma and 105% with M14 melanoma.

Consider `CC(O)CCC(C)[N+](=O)[O-]` (stereo unspecified), for which the growth is 111% in the assay with DU-145 prostate; 99.9% in the assay with K-562 leukemia; 106% in the assay on MALME-3M melanoma; 110% in the assay with MDA-MB-231 breast; 119% in the assay on RXF 393 renal; 104% with SF-268 CNS. Further, the growth is 99% in the assay on SF-539 CNS, 102% in the assay with UACC-257 melanoma and 106% with M14 melanoma.

As for `Br/C(=N\Nc1nn[nH]n1)c1ccccc1`, the growth in the assay with DU-145 prostate was 119%; with K-562 leukemia, 110%; in the assay on MALME-3M melanoma, 104%; in the assay with MDA-MB-231 breast, 96.4%; in the assay with RXF 393 renal, 96.3%; in the assay on SF-268 CNS, 114%. Further, the figures for the growth with SF-295 CNS, in the assay with SF-539 CNS and with M14 melanoma were 101%, 96.7% and 99%, respectively.

In the case of `OCCN1CCCN(CCCN2c3ccccc3Sc3ccc(C(F)(F)F)cc32)CC1`, the growth with DU-145 prostate was 78.8%; in the assay on K-562 leukemia it was 2.61% (active); in the assay with MALME-3M melanoma it was 44.5%; with MDA-MB-231 breast it was 64.9%; with RXF 393 renal, 47%; with SF-268 CNS it was 64.9%. Further, the growth in the assay with SF-295 CNS was 31%; with SF-539 CNS, 67.2%; in the assay on M14 melanoma, 7.54% (active).

In the case of `CC1(C)N=C(N)N=C(N)N1c1cccc(CCCCOc2ccccc2)c1`, the growth in the assay with DU-145 prostate was 27.6%; in the assay with K-562 leukemia, 16.2%; in the assay with MALME-3M melanoma it was 43.1%; with MDA-MB-231 breast it was 46.8%; with RXF 393 renal, 50.2%; with SF-268 CNS it was 27.2%. Besides, the growth is 34.1% with SF-539 CNS, 28.7% in the assay on UACC-257 melanoma and 23.6% with M14 melanoma.
